Bioassay records from PubChem.
Most compounds without a hit are left out; they make up all but 2.9% or so of the library.
TRPML1 inh: blocks the human TRPML1 channel; activity change, negative = inhibition, % (test concentration not listed); AID 624415; TRPML1-inducible cells, Ca2+ dye fluorescence, FDSS; hits give low values; inhibition of EC80 agonist-evoked calcium signal; Q9GZU1; 390,000 compounds, 0.02% hits; in the data active = activity change below about -50%; inconclusive = between about -30% and that limit;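 note: stimulus is agonist 54-4 at its EC80 concentration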
Target sequence (Q9GZU1 whole entry, looked up): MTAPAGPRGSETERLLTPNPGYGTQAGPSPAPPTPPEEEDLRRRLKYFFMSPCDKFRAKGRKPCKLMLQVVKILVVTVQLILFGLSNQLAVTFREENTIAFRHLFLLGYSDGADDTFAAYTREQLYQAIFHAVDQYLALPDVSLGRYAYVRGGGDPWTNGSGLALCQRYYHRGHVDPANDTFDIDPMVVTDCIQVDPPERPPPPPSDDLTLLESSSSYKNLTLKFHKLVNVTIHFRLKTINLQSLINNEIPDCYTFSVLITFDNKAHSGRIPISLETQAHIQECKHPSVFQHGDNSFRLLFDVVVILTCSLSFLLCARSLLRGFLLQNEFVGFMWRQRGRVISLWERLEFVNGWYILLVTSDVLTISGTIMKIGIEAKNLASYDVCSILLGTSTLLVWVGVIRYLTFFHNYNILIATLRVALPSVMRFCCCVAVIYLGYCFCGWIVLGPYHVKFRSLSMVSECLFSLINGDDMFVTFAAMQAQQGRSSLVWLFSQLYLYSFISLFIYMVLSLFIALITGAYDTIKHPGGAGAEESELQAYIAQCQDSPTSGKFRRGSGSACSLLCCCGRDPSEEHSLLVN
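TRPML1-DL cells, Tet-induced overnight (~16 h, 37 °C) at 1,500 cells/well, were loaded with Ca8 no-wash dye plus quencher for 45-90 min at room temperature. Compounds were pinned during FDSS kinetic reading; agonist 54-4 at EC80 (4 uM final) then added.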
TRPML1 agonist: activates the human TRPML1 channel. activation, % (concentration not given with the values). TRPML1-expressing cells, Ca2+ dye fluorescence, FDSS. 410,000 compounds, 0.12% hits; in the data active = activation above about 50%; inconclusive = mostly about 30% to 49%
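Cells: TRPML1-DL, 1X Tet inducer, ~16 h at 37 degrees C/5% CO2. Dye: ABD Ca8 no-wash + quencher, 45-90 min RT. Read: 10 s baseline, compound add, 110 s agonist phase; 54-4 EC80 (4uM final), 110 s antagonist phase.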
DRD3 agonist: activates the human D3 dopamine receptor; P35462; AID 652048; 410,000 compounds, 0.58% hits; D3R DiscoveRx beta-arrestin cells, luminescence, 90 min; max activation, %; in the data active = max activation above about 30%
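Agonist-mode cell screen: cells plated at 1500/well and incubated overnight at 37 °C, then exposed to library compounds for 90 min at 37 °C. Detection reagent was added for 30–60 min at room temperature, and luminescence was read.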
D3 antag: antagonists of human D3 dopamine receptor; D3R cells, DiscoveRx beta-arrestin luminescence, antagonist mode; hits give low values; 360,000 compounds, 2.5% hits; P35462; max response, negative = inhibition, %; AID 652054; in the data active = max response below about -50%; inconclusive = no clear call, values can overlap the other calls
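Cells plated overnight at 1500 cells/well, then exposed to library compounds with dopamine controls for 90 minutes at 37 degrees C. DiscoveRx reagent added for 30–60 minutes at room temperature; luminescence read, quantitative HTS format.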
Numbers stand for hits; n = inactive; u = inconclusive; x = not tested or not shown.

SMILES | TRPML1 inh | TRPML1 agonist | DRD3 agonist | D3 antag
c1ccc(-c2ccccc2OCCCCN2CCCCCC2)cc1 | n | n | n | -86.1
OC1(c2ccc(Cl)cc2)CCN(Cc2cn[nH]c2-c2ccc(F)cc2)CC1 | n | n | n | -97.6
CC[N+](CC)(CC)CCOC(=O)C(C1CCCC1)C1CCCC1 | x | x | n | x
COc1ccc(CNC(=O)c2cc(-c3cccs3)nc3ccccc23)c(OC)c1 | n | n | n | x
CCn1c(C(=O)NCc2ccc(OC(C)C)cc2)cc2oc3ccccc3c21 | n | n | n | x
Clc1ccc(COc2cccc(CNCc3ccncc3)c2)cc1 | n | n | 40 | n
O=c1ccccn1CCOc1ccccc1Cl | n | n | n | n
O=C(O)c1cccc(N2C(=O)/C(=C/c3ccc(SCc4ccc(Cl)cc4)o3)SC2=S)c1 | n | n | n | -59.2
CNc1ccc(C=O)cc1Cl | x | n | x | x
NC(Cc1ccccc1)C(=O)O (stereo not given) | x | x | n | x
Cc1ccc2nc(NC(=O)c3ccccn3)sc2c1 | n | n | n | u
c1ccc(-c2nc(N3CCCCC3)nc3ccccc23)cc1 | u | n | n | n
COc1cc(C(=O)Nc2ccc(S(=O)(=O)N3CCOCC3)cc2)c([N+](=O)[O-])cc1OC | n | n | 40.2 | n
Cc1ccc(C)c(Cn2c3ccccc3c3cnn(CC(=O)NC(C)CCc4ccccc4)c(=O)c32)c1 (stereo not given) | n | n | n | x
Cc1ccccc1-c1nc(Cc2ccccc2)no1 | n | n | n | -52.8
O=C(c1cccc([N+](=O)[O-])c1)N1CCc2ccccc21 | n | n | n | n
O=C(Nc1nnc(SCc2ccc(F)cc2)s1)c1ccc2c(c1)C(=O)N(c1ccccc1Cl)C2=O | n | n | 53 | n
O=C(CN1C(=O)COc2ccccc21)N(CCCN1CCOCC1)CC1CC=CCC1 (stereo not given) | n | n | n | -57
O=C(NCCN1CCc2ccccc2C1)Nc1ccc([N+](=O)[O-])cc1 | n | n | n | n
Cc1cccc(C(=O)NCC(c2cccs2)N2CCOCC2)c1 (stereo not given) | n | n | n | -58
Cc1cc(C)c2oc(-c3cccc(NC(=O)COc4ccc(Cl)cc4C)c3C)nc2c1 | x | n | x | x
COc1ccc(S(=O)(=O)NNC(=O)c2cccs2)cc1 | n | n | n | n
CCOc1ccccc1NC(=O)NCCn1c(=O)oc2ccc(C)cc21 | n | n | n | x
Cc1c(C(=O)Nc2ccc3nc(N4CCOCC4)sc3c2)oc2ccccc12 | n | 55 | n | n
Cc1nnc(Sc2cc(NCCO)c([N+](=O)[O-])c3nonc23)s1 | n | n | n | -60
SMILES | TRPML1 inh | TRPML1 agonist | DRD3 agonist | D3 antag
COc1ccc(N(Cc2cccs2)C(=O)COc2cc(C)c(Cl)c(C)c2)cc1 | n | n | n | x
CCOC(=O)C1(CCc2ccccc2)CCN(Cc2ccc(O)cc2)CC1 | n | n | n | -57
CC(C)(C)c1ccc(C(=O)Nc2ccc(O)c3c(=O)cc(-c4ccccc4Cl)oc23)cc1 | n | n | 119.3 | n
COc1cc2c(=O)c(C(=O)c3ccc(C)c(C)c3)cn(Cc3ccccc3F)c2cc1OC | n | n | n | x
COc1cccc(OC)c1OCCNC(C)(C)C | n | n | n | n
O=C(Nc1nc2n(n1)C(c1ccc(Cl)cc1)CC(c1ccc(Cl)cc1)N2)c1ccco1 (stereo not given) | n | n | n | -53
Cc1cc(F)ccc1N1CCC(N2CCN(CCC(C)C)C(CCO)C2)CC1 (stereo not given) | n | n | n | u
Cc1ccc(C(=O)NC(=S)Nc2cccc(NC(=O)c3ccccc3)c2)cc1[N+](=O)[O-] | n | n | n | -68
Fc1ccc(Nc2nc(SCc3cccc(F)c3)nc3ccccc23)cc1 | n | n | n | x
c1ccc(Nc2nc(N3CCNCC3)nc(N3CCOCC3)n2)cc1 | n | n | n | -79
Cc1cccc(N2CCN(CC(O)COc3ccc4ccccc4c3)CC2)c1 (stereo not given) | n | n | 47 | u
CC(C)Cn1c(N)c(C(=O)COC(=O)C2CC(=O)N(Cc3ccccc3Cl)C2)c(=O)n(C)c1=O (stereo not given) | n | n | 39.0 | n
OC(COc1ccc(Cl)cc1)CN1CCN(c2ccccc2)CC1 (stereo not given) | n | n | n | -87
COc1ccc(-c2cc3ccccc3n2CC(O)Cn2nc(C)cc2C)cc1 (stereo not given) | n | n | n | u
COc1cccc(/C=N/NC(=O)NC23CC4CC(CC(C4)C2)C3)c1O | n | n | n | -62
C=CCN1C(=O)S/C(=C/c2ccc(Sc3nc4ccccc4[nH]3)o2)C1=O | n | n | 50.6 | n
c1ccc(CN(CC2=NCCN2)c2ccccc2)cc1 | n | n | n | n
C(=C\c1ccccc1)/CN1CCN(C(c2cccc3ccccc23)c2nnnn2-c2ccc3c(c2)OCCO3)CC1 (stereo not given) | x | n | n | -72.6
CN1c2ccccc2C(O)=C(C(=O)Nc2ccccc2)S1(=O)=O | n | n | n | n
Brc1ccccc1OCCN1CCOCC1 | n | n | n | u
COc1ccc(Cn2nnnc2C(c2ccccc2)N2CCN(c3ccccc3)CC2)cc1 (stereo not given) | x | n | x | x
CC(=O)Nc1ccc(NC(=O)COc2c(C)cc(Br)cc2C)cc1 | n | n | n | n
O=C1c2ccccc2S(=O)(=O)N1CCS(=O)(=O)c1ccc(F)cc1 | n | n | 87 | n
Cc1cc(Cl)ccc1OCc1n[nH]c(=S)n1C1CCCCC1 | n | n | n | -64
Cc1cc(NC(=O)N2CCC(CN3CCCCCC3)CC2)ccc1Br | n | n | n | x
SMILES | TRPML1 inh | TRPML1 agonist | DRD3 agonist | D3 antag
Cc1cnc(CNC(=O)c2ccc3sc([C@@H]4O[C@H](CO)[C@H](O)[C@H](O)[C@H]4O)nc3c2)cn1 | x | n | n | -50
CCOC(=O)N1CCc2c(sc(N)c2C#N)C1 | n | n | 59.8 | n
COCCNC(=S)Nc1cc(OC)c(OC)cc1C#N | n | n | n | -51
Cc1oc2ccc(O)c(CN(C)Cc3ccccc3)c2c1C(=O)Nc1cccc(Cl)c1C | n | n | n | x
COc1ccc(C(=O)/C=C/c2ccc(N(C)C)cc2)c(OC)c1 | n | 128 | n | n
CC1CCN(CCOCCOc2ccccc2-c2ccccc2)CC1 | n | n | n | -82
CC1(C)Oc2ccc(C(=O)NC3CCCC3)cc2N(CC(=O)NC2CCCC2)C1=O | n | n | n | -76
CCOC(=O)c1c(CN2CCCCC2)n(C)c2cc(Br)c(O)cc12 | n | n | n | -87.0
CCCc1nn2c(=O)cc(COC(=O)c3ccc(NC(=O)c4cccs4)cc3)nc2s1 | n | n | n | x
